Compound activity from PubChem BioAssay.
Methyltransferases: Primary Screen for Target Class Profiling of Small Molecule Inhibitors of Methyltransferases. calls only at 40 µM. purified enzyme, MTase-Glo SAH luminescence; stronger effect = lower value. actives 3.9% (n = 25,000); call rule not given here
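Each enzyme was reacted with SAM and its substrate, with compounds tested once at 40 uM; SAH formed was read by MTase-Glo luminescence.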
* hit, by the source's call; i = inactive; + = active, no number. Many of the other results were omitted from the sample, so hits are more common in it than they were. % is scaled to controls: 0 for no effect and ±100 for the full control effect.

SMILES | Methyltransferases
Cc1ccccc1C1c2cccn2-c2ccccc2CN1C(=O)NCCc1ccccc1 (stereo unspecified) | i
Cc1ccc(NC(=O)N2Cc3ccccc3-n3cccc3C2C(C)C)cc1 (stereo unspecified) | i
Cc1ccc(NC(=O)N2Cc3ccccc3-n3cccc3C2c2ccccc2C)c(C)c1 (stereo unspecified) | i
CCc1ccc(NC(=O)N2Cc3ccccc3-n3cccc3C2CC)cc1 (stereo unspecified) | i
CC1c2cccn2-c2ccccc2CN1C(=O)Nc1cccc2c1CCCC2 (stereo unspecified) | i
COc1ccc(Cl)cc1NC(=O)N1Cc2ccccc2-n2cccc2C1c1cccs1 (stereo unspecified) | i
O=C(Nc1ccccc1Br)N1Cc2ccccc2-n2cccc2C1c1ccccc1 (stereo unspecified) | i
CCOc1ccc(C2c3cccn3-c3ccccc3CN2C(=O)Nc2ccc(CC)cc2)cc1 (stereo unspecified) | i
Cc1ccc(C2c3cccn3-c3ccccc3CN2C(=O)Nc2cc(C)cc(C)c2)cc1 (stereo unspecified) | i
CCc1ccc(C2c3cccn3-c3ccccc3CN2C(=O)NCCCOC)cc1 (stereo unspecified) | i
CCc1ccc(C2c3cccn3-c3ccccc3CN2C(=O)NCc2ccco2)cc1 (stereo unspecified) | i
COc1cccc(CNC(=O)N2Cc3ccccc3-n3cccc3C2c2ccc(F)cc2)c1 (stereo unspecified) | i
COc1ccc(C2c3cccn3-c3ccccc3CN2C(=O)Nc2ccc(OC)cc2OC)cc1 (stereo unspecified) | i
COc1cccc(NC(=O)N2Cc3ccccc3-n3cccc3C2c2ccc(OC)c(OC)c2)c1 (stereo unspecified) | i
O=C(Nc1ccc2c(c1)OCCO2)N1Cc2ccccc2-n2cccc2C1c1cccc(Cl)c1 (stereo unspecified) | i
C[C@H]1CCC[C@H](O)CCC/C=C/c2cc(O)cc(O)c2C(=O)O1 | +
CC1C/C=C/C(O)C(O)CC/C=C/c2cc(O)cc(O)c2C(=O)O1 (stereo unspecified) | i
O=C(NCc1ccc(F)cc1)N1Cc2ccccc2-n2cccc2C1c1cccc(Cl)c1 (stereo unspecified) | i
CCOc1ccc(C2c3cccn3-c3ccccc3CN2C(=O)NC2CCCC2)cc1 (stereo unspecified) | i
CCCN1CCc2cccc3c2[C@H]1Cc1ccc(O)c(O)c1-3 | +
O=C(Nc1ccccc1F)N1Cc2ccccc2-n2cccc2C1c1cc(F)cc(F)c1 (stereo unspecified) | i
O=C(Nc1ccc(F)c(Cl)c1)N1Cc2ccccc2-n2cccc2C1c1ccccc1 (stereo unspecified) | i
CN(N=O)c1ccc(O)c(O)c1 | +
NC(=O)CI | +
CC[C@@H](CO)NC(=O)[C@@H]1C=C2c3cccc4[nH]cc(c34)C[C@H]2N(C)C1 | +
SMILES | Methyltransferases
CCOc1ccc(C2c3cccn3-c3ccccc3CN2C(=O)NCc2ccc(C)cc2)cc1 (stereo unspecified) | i
CCCNC(=O)N1Cc2ccccc2-n2cccc2C1c1ccc(OC)c(OC)c1 (stereo unspecified) | i
CSc1ccc(C2c3cccn3-c3ccccc3CN2C(=O)Nc2ccccc2C(F)(F)F)cc1 (stereo unspecified) | i
COc1ccc(C)cc1NC(=O)N1Cc2ccccc2-n2cccc2C1C(C)C (stereo unspecified) | i
COc1ccc(NC(=O)N2Cc3ccccc3-n3cccc3C2c2ccccc2C)c(OC)c1 (stereo unspecified) | i
COc1ccc2c(c[n+](C)c3c4cc5c(cc4ccc23)OCO5)c1OC | +
CCOC(=O)CC1(NC(=O)N2Cc3ccccc3-n3cccc3C2c2cccs2)CCCCC1 (stereo unspecified) | i
CCCN(CCC)[C@@H]1CCc2ccc3[nH]c(C#N)cc3c2C1 | +
CC1CCCCCC(=O)c2c(O)cc(O)cc2CC(=O)O1 (stereo unspecified) | i
COC(=O)c1ccc(Cl)cc1NC(=O)N1Cc2ccccc2-n2cccc2C1C (stereo unspecified) | i
Cc1nccc2c1[nH]c1ccccc12 | i
N#Cc1cn([C@@H]2O[C@H](CO)[C@H](O)[C@@H]2O)c2ncnc(N)c12 | +
CCOc1ccc(NC(=O)N2Cc3ccccc3-n3cccc3C2c2ccc(N(C)C)cc2)cc1 (stereo unspecified) | i
CC(C)NC(=O)N1Cc2ccccc2-n2cccc2C1C (stereo unspecified) | i
CCCN1CC[C@@H]2c3cc(O)ccc3CC[C@@H]21 | +
COc1ccc(NC(=O)N2Cc3ccccc3-n3cccc3C2c2ccc(OC)cc2)cc1 (stereo unspecified) | i
COc1cccc(NC(=O)N2Cc3ccccc3-n3cccc3C2c2ccc(F)cc2)c1 (stereo unspecified) | i
CCC1c2cccn2-c2ccccc2CN1C(=O)Nc1cccc2c1CCCC2 (stereo unspecified) | i
CCCN1CCO[C@H]2c3cc(O)ccc3OC[C@@H]21 | i
CCOc1ccc(C2c3cccn3-c3ccccc3CN2C(=O)Nc2cc(C)cc(C)c2)cc1 (stereo unspecified) | i
COC(=O)c1ccccc1NC(=O)N1Cc2ccccc2-n2cccc2C1c1ccc(SC)cc1 (stereo unspecified) | i
CC1c2cccn2-c2ccccc2CN1C(=O)Nc1ccccc1C(F)(F)F (stereo unspecified) | i
CCOc1ccccc1NC(=O)N1Cc2ccccc2-n2cccc2C1c1cc(F)cc(F)c1 (stereo unspecified) | i
O=C1NC(=O)c2c1c1c3ccccc3[nH]c1c1[nH]c3ccccc3c21 | +
CC/C=C/C=C/C1(C)OC(OC)=C(C(=O)C2C(C)C(=O)c3cc(OC)c(O)c(O)c3C2(C)O)C1=O (stereo unspecified) | i
SMILES | Methyltransferases
COc1ccc(C(=O)N2C[C@@H]3C[C@H](C2)c2ccc(NC(=O)CN(C)C)c(=O)n2C3)cc1 | i
Cc1c2ccncc2c(C)c2c1[nH]c1ccccc12 | +
Cc1ccccc1C1c2cccn2-c2ccccc2CN1C(=O)Nc1cccc(Cl)c1 (stereo unspecified) | i
COc1ccc(C)cc1NC(=O)N1Cc2ccccc2-n2cccc2C1c1cc(F)cc(F)c1 (stereo unspecified) | i
COc1ccsc1CNCC[C@@]1(c2ccccn2)CCOC2(CCCC2)C1 | i
COc1ccc(C2c3cccn3-c3ccccc3CN2C(=O)Nc2ccc(C)cc2C)cc1 (stereo unspecified) | i
CCC1c2cccn2-c2ccccc2CN1C(=O)Nc1ccc(OC)c(OC)c1 (stereo unspecified) | i
CC1CCCC(O)CC(=O)Cc2cc(O)cc(O)c2C(=O)O1 (stereo unspecified) | i
COc1ccc(C2c3cccn3-c3ccccc3CN2C(=O)Nc2ccccc2C)cc1 (stereo unspecified) | i
Cc1cccc(C2c3cccn3-c3ccccc3CN2C(=O)NCc2ccccc2)c1 (stereo unspecified) | i
Cc1ccc(CNC(=O)N2Cc3ccccc3-n3cccc3C2C)cc1 (stereo unspecified) | i
Cc1[nH]nc2ccc(-c3cncc(OC[C@@H](N)Cc4c[nH]c5ccccc45)c3)cc12 | +
